Most compounds without a hit are left out; they make up all but 2.9% or so of the library.
MEKK3 PB1 HTS: raises or lowers MEK5 binding to the human MEKK3 PB1 domain. Q99759. bead-based flow cytometry, Alexa488-MEK5 binding to MEKK3; actives lie on both sides; 0 = blocked by unlabeled MEK5, 100 = vehicle. binding response (% of control), % at 10 µM. 290,000 tested, 1.4% active. AID 1529;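 active = binding response more than 3 SD above or below the average of its plate-row segment, actives on both sides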;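 note: Alexa488 bead fluorescence after subtracting the streptavidin-only scavenger bead signal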
Target sequence (Q99759 whole entry, looked up, the tested form may be a part): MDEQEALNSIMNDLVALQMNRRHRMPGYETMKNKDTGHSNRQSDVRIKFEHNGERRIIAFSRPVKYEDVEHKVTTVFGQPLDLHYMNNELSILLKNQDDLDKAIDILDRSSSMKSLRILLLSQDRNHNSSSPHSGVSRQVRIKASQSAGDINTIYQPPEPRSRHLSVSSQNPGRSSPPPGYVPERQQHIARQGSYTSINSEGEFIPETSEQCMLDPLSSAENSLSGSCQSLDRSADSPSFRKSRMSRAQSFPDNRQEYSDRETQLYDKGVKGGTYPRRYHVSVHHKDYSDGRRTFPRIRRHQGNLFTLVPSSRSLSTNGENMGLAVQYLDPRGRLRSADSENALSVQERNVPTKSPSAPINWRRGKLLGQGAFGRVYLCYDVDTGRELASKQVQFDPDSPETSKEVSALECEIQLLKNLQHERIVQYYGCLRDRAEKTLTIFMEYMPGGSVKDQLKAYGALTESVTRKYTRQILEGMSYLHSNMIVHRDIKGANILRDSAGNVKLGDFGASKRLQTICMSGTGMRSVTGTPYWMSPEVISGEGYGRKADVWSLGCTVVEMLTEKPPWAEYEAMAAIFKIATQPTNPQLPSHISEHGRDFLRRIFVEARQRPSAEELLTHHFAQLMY
MEKK2 WT-MEK5: raises or lowers MEK5 binding to wildtype human MEKK2 PB1 domain; Q9Y2U5; bead flow cytometry, Alexa488-MEK5 binding to MEKK2 WT; actives lie on both sides; binding response (% of control), % at 10 µM; 290,000 tested, 1.1% active; AID 1531; in the data active = binding response below about 67% or above about 130%
ABCB6 inh 2: human ABCB6 transporter inhibition; Q9NP58; 360,000 tested, 0.19% active; fluorescence ratio to DMSO, % at 10 µM; K562-ABCB6 porphyrin accumulation, flow cytometry, 1 h; active compounds read low; AID 602162;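 active = fluorescence ratio to DMSO below 75%, the collection mean minus 3 SD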;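 note: signal is porphyrin accumulated inside mitochondria; 100% equals median channel fluorescence of DMSO control wells; lower ratio means ABCB6 inhibition with less porphyrin fluorescence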
CRFR2-BP antag: CRF-BP/CRF-R2 complex antagonism; HEK293 CRF-R2/CRF-BP, CRF-induced calcium fluorescence; 350,000 tested, 0.59% active; inhibition, % at 11.8 µM;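 active = inhibition of the ligand-induced calcium signal above about 50% at the single tested concentration, limit read from the data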
CRFR2-BP ag: CRF-BP/CRF-R2 complex agonism | HEK293 CRF-R2/CRF-BP, calcium dye fluorescence (FLIPR); percent of saturating CRF peptide response | activation, % at 13.2 µM | 350,000 tested, 0.46% active;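 active = activation of at least 50%, plus an integration ratio under a set limit after plate pattern correction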;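 note: plate controls were neutral control wells without compound for no effect and CRF at EC100 for full effect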
MEKK2 mut-MEK5: signal of MEK5 binding to mutant human MEKK2 PB1 domain | bead flow cytometry, Alexa488-MEK5 binding to MEKK2 mutant | percent response, % at 10 µM | 290,000 tested, 0.35% active | AID 1530; in the data active = percent response above about 24%, passing the limit was not always enough
MEKK2wt confirm: raises or lowers MEK5 binding to wildtype human MEKK2, retest; 5,900 tested, 2.4% active; binding response (% of control), % at 10 µM; shares compounds with MEKK3 PB1 HTS; bead flow cytometry, Alexa488-MEK5 binding to MEKK2 WT; actives lie on both sides; in the data active = binding response below about 16% or above about 210%; inactive = in between
MEKK2mut-MEK5: signal of MEK5 binding to mutant human MEKK2, retest; percent response, % at 10 µM; 5,900 tested, 2% active; bead flow cytometry, Alexa488-MEK5 binding to MEKK2 mutant; shares compounds with MEKK3 PB1 HTS; in the data active = percent response mostly above about 71%, no sharp cut-off; inactive = mostly below about 38%;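 note: higher means compound restores mutant binding toward wildtype level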
MEKK3-MEK5 inh: MEKK3-MEK5 PB1 inhibition, single concentration confirmation. bead flow cytometry, Alexa488-MEK5 binding to MEKK3; active compounds read low. AID 1894. 5,900 tested, 1.8% active. binding response (% of control), % at 10 µM. shares compounds with MEKK3 PB1 HTS;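 active = binding response below 72% of control, or above a set upper limit, though filed actives all read lower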;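 note: 100% = DMSO only wells and 0% = binding blocked by excess unlabeled MEK5; lower values mean stronger disruption of MEK5 binding to MEKK3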
The depositor's hits bear a star; nt = no result shown; [ ] = remark or other dose.

SMILES	MEKK3 PB1 HTS	MEKK2 WT-MEK5	ABCB6 inh 2	CRFR2-BP antag	CRFR2-BP ag	MEKK2 mut-MEK5	MEKK2wt confirm	MEKK2mut-MEK5	MEKK3-MEK5 inh
CC1(C(=O)Nc2ccc3c(c2)OCO3)Cc2c(-c3ccccc3)ccnc2O1 (stereo not given)	nt	nt	96	nt	nt	nt	nt	nt	nt
COc1cccc(NC(=S)NN2C(C)CCCC2C)c1 (stereo not given)	132*	107	98	5	-3	1	109	-1	104
CC1=C(C(=O)Nc2cccc(C(=O)NC(C)c3ccccc3)c2)SCCO1 (stereo not given)	97	95	96	-16	-3	-1	nt	nt	nt
CCC(=O)NC(=S)Nc1ccc(OC)cc1OC	134*	110	98	9	1	0	95	1	94
Cc1ccc([N+](=O)[O-])cc1S(=O)(=O)Nc1ccc(C(=O)NCC2CCCO2)cc1 (stereo not given)	nt	nt	105	-4	-1	nt	nt	nt	nt
O=C(O)CN1C(=O)C2(OCCCO2)c2ccccc21	2.0*[inhibitor]	2.0*[inhibitor]	95	-10	0	-25	101	-4	101
O=C(O)c1ccccc1C(=O)NCCc1c(C(=O)O)[nH]c2ccc(Cl)cc12	106	101	102	5	3	6	nt	nt	nt
CSc1cccc(NC(=S)Nc2ccc(F)cc2)c1	96	99	102	3	-2	0	nt	nt	nt
CCCCn1c(SCC(=O)N2CCOCC2)nnc1-c1ccoc1C	128*	107	99	-9	-1	2	104	10	105
Cc1cc(C)c2c(c1)/C(=N\N=c1\sc3ccccc3n1C)C(=O)N2	87	79	114	-7	-2	-22	nt	nt	nt
CCC(C)NCCOCCOc1cc(C)c(Cl)c(C)c1 (stereo not given)	102	107	83	1	1	7	nt	nt	nt
CC1CCC2(CC1)NC(=O)N(CC(=O)NC(C)c1ccc(F)c(F)c1)C2=O (stereo not given)	nt	nt	102	1	1	nt	nt	nt	nt
Cc1ccc(C(C)NC(=O)/C(C#N)=C\c2c(C)[nH]c3ccccc23)cc1 (stereo not given)	105	106	107	-49	11	4	nt	nt	nt
O=C(O)c1cc(S(=O)(=O)NCCCN2CCCC2=O)ccc1Cl	nt	nt	96	8	1	nt	nt	nt	nt
Cc1cccc(C(=O)N[C@H](C(=O)Nc2nc3ccccc3[nH]2)C(C)C)c1	132*	120	103	-23	3	5	99	-5	102
Cc1cc2c(cc(C(=O)OC(C)C(=O)NCc3ccc(F)cc3)n2C)o1 (stereo not given)	nt	nt	94	-3	0	nt	nt	nt	nt
CCCN(CC1CCCO1)C(=O)CCc1nnc(CCc2ccc(OC)cc2)o1 (stereo not given)	94	89	97	-7	1	-8	nt	nt	nt
Cc1cc(OCCCCN2C(=O)NC(C)(C)C2=O)ccc1[N+](=O)[O-]	99	97	93	-4	0	-2	nt	nt	nt
COC(=O)c1cc(S(=O)(=O)N2CCN(Cc3ccccc3)CC2)c[nH]1	98	100	112	10	2	3	nt	nt	nt
CC/C(=C(\c1ccc(O)cc1)c1ccc(OCCN(C)C)cc1)c1ccccc1	78	180*	108	-22	3	43	182	39	102
CCN(CC)c1ccc2cc(C(N)=O)c(=O)oc2c1	104	98	94	-46	41	-2	nt	nt	nt
C=C(C)C(=O)Nc1nnc(-c2ccccc2C)s1	74*[inhibitor]	66	104	-27	4	-9	103	4	102
CS(=O)(=O)N1CCN(c2ccc(NC(=O)c3ccc(-c4ccc(Cl)cc4)o3)cc2)CC1	100	98	104	-11	2	3	nt	nt	nt
CN1CCN(c2ccc(NC(=O)c3ccc(-c4ccc(Cl)cc4)o3)cc2)CC1	108	171*	96	6	-1	43*	195	72*	114
O=C(C[n+]1ccccc1)NNc1ccccc1	nt	nt	92	0	-1	nt	nt	nt	nt
SMILES	MEKK3 PB1 HTS	MEKK2 WT-MEK5	ABCB6 inh 2	CRFR2-BP antag	CRFR2-BP ag	MEKK2 mut-MEK5	MEKK2wt confirm	MEKK2mut-MEK5	MEKK3-MEK5 inh
O=S(=O)(Nc1ccc(Cc2ccncc2)cc1)c1cccs1	93	94	104	-2	1	0	nt	nt	nt
CC1(c2ccccc2)CC(C)(C)N2C(=O)/C(=C3\SC(=S)NC3=O)c3cccc1c32 (stereo not given)	147*	96	100	54*	1	-1	95	-3	95
Cc1ccc(CNC(=O)c2ccc3nc4[nH]c5ccccc5c4nc3c2)cc1	72*[inhibitor]	97	nt	nt	nt	-1	91	-3	97
CC(NS(=O)(=O)c1ccc(F)cc1)C(=O)Nc1ccc2c(c1)OCCO2 (stereo not given)	102	106	100	-4	1	4	nt	nt	nt
CN(C)CCCN(C(=O)COc1ccc(Cl)cc1)c1nc2cc3c(cc2s1)OCCO3	nt	nt	92	-6	1	nt	nt	nt	nt
C[C@H](CO)N1C[C@H](C)[C@H](CN(C)C(=O)Nc2ccc(-c3cccs3)cc2)OCc2cnnn2CCCC1=O	nt	nt	93	-10	0	nt	nt	nt	nt
CCCCc1ccc(NC(=O)N[C@@H](CC(C)C)C(=O)O)cc1	2.0*[inhibitor]	112	96	-2	-1	7	98	-8	97
C[C@@]12C(=O)N(CCc3c[nH]c4ccccc34)CC(=O)N1[C@H]1c3ccccc3OC[C@@H]1[C@@H]2c1ccccc1	nt	nt	99	-22	1	nt	nt	nt	nt
O=C(CSc1nnc(-c2ccccc2)o1)c1ccc2c(c1)OCCO2	80*[inhibitor]	85	94	1	-1	-15	109	6	103
CC1Cc2ccccc2N1C1=CC(=O)CCC1 (stereo not given)	0.0*[inhibitor]	0.0*[inhibitor]	101	2	-1	-47	108	9	106
O=C(CSc1nnc(CNC(=O)c2cccs2)o1)Nc1ccccc1F	104	101	106	15	1	0	nt	nt	nt
Cc1ccsc1/C=C(/C#N)C(=O)NCc1ccccc1	108	112	103	-4	-1	58*	99	-3	101
COC(=O)CC1C(=O)NCCN1C(=O)Nc1ccc(Cl)cc1 (stereo not given)	95	2.0*[inhibitor]	97	25	-2	-38	97	1	107
